# From PubChem BioAssay
# Values without a mark were called inactive. The list shows a part of the results. Calls of active or inactive are those of the source.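 How the source made its calls, unless noted: active means mean inhibition above 46.68%, the untreated control wells mean plus 3 SD; inactive means the rest.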
# Experiments:
# [1] = biological target: Nuclear receptor coactivator 1 (Homo sapiens) (UniProt Q15788); assay: NCOA1 GAL4-fusion reporter inhibition – cell-based, luminescence, quadruplicate, confirmation (AID 588820); conditions: HEK293 GAL4-SRC1 luciferase reporter, at 3.6 µM, stronger effect = higher value;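 further: 0% = DMSO wells and 100% = gossypol 36 µM treated wells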
# Sequence of Nuclear receptor coactivator 1 (Homo sapiens) (Q15788 whole entry, looked up, the tested form may be a part): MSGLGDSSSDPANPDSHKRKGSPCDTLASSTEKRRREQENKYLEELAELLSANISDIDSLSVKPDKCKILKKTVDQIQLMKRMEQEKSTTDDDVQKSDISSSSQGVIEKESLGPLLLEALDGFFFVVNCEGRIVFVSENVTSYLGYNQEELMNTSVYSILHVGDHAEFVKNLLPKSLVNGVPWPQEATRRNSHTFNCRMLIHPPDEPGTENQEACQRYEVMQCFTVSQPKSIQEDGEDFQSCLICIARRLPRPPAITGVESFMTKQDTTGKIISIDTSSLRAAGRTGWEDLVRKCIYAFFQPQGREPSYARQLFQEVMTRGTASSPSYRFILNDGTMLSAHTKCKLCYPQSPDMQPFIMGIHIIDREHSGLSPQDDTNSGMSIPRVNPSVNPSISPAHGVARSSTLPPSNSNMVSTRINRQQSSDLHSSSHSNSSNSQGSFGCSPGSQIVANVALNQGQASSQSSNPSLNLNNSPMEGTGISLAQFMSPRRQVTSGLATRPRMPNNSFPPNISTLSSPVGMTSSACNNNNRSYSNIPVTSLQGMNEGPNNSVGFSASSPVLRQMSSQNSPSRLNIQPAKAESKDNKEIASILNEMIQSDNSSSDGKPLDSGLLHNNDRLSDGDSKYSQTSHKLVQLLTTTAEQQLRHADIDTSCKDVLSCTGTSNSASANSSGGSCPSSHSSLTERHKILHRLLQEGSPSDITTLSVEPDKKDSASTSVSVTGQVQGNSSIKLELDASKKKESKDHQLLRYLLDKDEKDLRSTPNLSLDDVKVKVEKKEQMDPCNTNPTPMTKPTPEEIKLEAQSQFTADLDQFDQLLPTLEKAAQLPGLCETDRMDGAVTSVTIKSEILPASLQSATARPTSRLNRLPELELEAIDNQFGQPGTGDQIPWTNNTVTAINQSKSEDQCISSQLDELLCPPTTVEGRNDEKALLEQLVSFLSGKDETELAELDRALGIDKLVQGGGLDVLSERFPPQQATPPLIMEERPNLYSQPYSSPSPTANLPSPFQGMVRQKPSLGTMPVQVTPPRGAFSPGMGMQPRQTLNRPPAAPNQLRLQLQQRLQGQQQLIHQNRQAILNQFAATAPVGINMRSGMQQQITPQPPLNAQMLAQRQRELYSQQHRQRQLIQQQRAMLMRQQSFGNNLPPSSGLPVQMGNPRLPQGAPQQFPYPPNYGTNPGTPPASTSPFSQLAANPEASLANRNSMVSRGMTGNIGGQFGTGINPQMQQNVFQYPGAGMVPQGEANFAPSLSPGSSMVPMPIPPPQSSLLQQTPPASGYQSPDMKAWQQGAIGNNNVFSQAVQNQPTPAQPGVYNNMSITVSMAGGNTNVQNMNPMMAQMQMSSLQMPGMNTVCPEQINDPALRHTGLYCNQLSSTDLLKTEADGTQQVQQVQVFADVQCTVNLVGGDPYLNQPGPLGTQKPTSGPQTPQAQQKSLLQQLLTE
# [2] = repression of VP16-driven luciferase reporter – cell-based, luminescence, high throughput, counter-screen for SRC1 inhibitor project (AID 588824; in the data active means inhibition above about 25%); conditions: cell-based VP16 transactivation luciferase luminescence; at 3.6 µM; stronger effect = higher value
# [3] = StAR promoter reporter inhibitors, counter-screen for LRH-1 inverse agonist project, cell-based, luminescence, high throughput (AID 651611; in the data active means inhibition above about 28%); conditions: StAR promoter luciferase reporter counterscreen, at 3.6 µM, stronger effect = higher value
# [4] = biological target: Nuclear receptor subfamily 5 group A member 2 (Homo sapiens) (UniProt O00482); assay: NR5A2 activity suppression in reporter cells – cell-based, luminescence, confirmation (AID 651613; in the data active means inhibition above about 42%;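 further: HEK293T cells co-transfected with LRH-1 and StAR promoter luciferase reporter; 0% = vehicle wells and 100% = parental cells lacking receptor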); conditions: cell-based LRH-1 luciferase reporter, inverse agonism; at 3.6 µM; stronger effect = higher value
# Sequence of Nuclear receptor subfamily 5 group A member 2 (Homo sapiens) (O00482 whole entry, looked up): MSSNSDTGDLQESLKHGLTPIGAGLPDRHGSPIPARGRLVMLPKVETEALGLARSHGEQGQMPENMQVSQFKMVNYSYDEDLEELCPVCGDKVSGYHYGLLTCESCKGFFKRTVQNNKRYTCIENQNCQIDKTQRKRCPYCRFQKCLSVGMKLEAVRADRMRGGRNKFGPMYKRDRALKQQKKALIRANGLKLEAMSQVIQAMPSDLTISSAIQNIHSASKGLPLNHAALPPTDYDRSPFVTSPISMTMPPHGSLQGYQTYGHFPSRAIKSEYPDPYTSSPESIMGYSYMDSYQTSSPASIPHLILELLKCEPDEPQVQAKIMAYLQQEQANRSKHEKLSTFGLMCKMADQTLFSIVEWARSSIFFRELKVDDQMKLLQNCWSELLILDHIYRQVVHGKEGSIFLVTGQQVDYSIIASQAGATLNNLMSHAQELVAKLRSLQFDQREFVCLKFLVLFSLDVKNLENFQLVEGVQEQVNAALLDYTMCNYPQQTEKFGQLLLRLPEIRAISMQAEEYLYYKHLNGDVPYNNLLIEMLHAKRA
# [5] = biological target: Steroidogenic factor 1 (Homo sapiens) (UniProt Q13285); assay: inverse agonism at SF1 nuclear receptor – cell-based, luminescence, high throughput, counter-screen for LRH-1 inverse agonist project (AID 651614; in the data active means inhibition above about 44%;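 further: cells cotransfected with StAR promoter reporter and SF1 expression vector; 0% = vehicle on cells with receptor and 100% = vehicle on cells lacking receptor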); conditions: cell-based SF1 luciferase reporter, at 3.6 µM, stronger effect = higher value
# Sequence of Steroidogenic factor 1 (Homo sapiens) (Q13285 whole entry, looked up, the tested form may be a part): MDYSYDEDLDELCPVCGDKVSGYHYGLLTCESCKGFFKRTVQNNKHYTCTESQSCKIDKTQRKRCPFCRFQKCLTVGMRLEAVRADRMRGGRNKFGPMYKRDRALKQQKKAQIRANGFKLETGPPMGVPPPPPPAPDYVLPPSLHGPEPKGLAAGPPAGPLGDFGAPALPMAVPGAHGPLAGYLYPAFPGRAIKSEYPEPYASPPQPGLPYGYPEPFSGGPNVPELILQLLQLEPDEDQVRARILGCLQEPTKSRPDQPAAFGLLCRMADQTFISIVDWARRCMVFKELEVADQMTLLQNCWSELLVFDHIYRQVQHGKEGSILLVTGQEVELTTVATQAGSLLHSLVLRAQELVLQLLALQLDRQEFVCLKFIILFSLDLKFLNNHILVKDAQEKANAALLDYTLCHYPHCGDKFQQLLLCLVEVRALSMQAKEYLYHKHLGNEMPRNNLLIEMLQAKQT
# [6] = compounds suppressing VP16-driven luciferase signal – cell-based, luminescence, high throughput, counter-screen for LRH-1 inverse agonist project (AID 651615; in the data active means inhibition above about 33%); conditions: Gal4-VP16 luciferase reporter cells, at 3.6 µM, stronger effect = higher value
# [7] = biological target: Photoreceptor-specific nuclear receptor (Homo sapiens) (UniProt Q9Y5X4); assay: retest of NR2E3-NCOR disrupting agonists – cell-based, luminescence, CHO-S two-hybrid, confirmation (AID 624378;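 active means average inhibition above a cutoff equal to the mean inhibition of all tested compounds plus one SD, cut at about 70% in these data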;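 further: 0% = DMSO in NR2E3 cells and 100% = DMSO in cells lacking NR2E3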); conditions: CHO-S mammalian two-hybrid NR2E3-NCOR, luciferase luminescence; at 3.98 µM; stronger effect = higher value
# Sequence of Photoreceptor-specific nuclear receptor (Homo sapiens) (Q9Y5X4 whole entry, looked up): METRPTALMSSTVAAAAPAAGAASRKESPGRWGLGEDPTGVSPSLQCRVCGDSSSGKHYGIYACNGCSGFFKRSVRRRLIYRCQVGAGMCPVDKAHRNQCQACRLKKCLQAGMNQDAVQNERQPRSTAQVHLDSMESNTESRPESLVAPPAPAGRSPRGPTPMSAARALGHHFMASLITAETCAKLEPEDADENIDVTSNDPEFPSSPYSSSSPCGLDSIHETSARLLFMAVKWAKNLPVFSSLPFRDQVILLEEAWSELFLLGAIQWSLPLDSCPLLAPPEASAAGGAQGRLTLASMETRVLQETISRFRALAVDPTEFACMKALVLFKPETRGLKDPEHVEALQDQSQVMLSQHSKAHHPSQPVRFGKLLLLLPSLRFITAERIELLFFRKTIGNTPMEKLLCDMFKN
# [8] = nonselective effects on VP16 transactivation – cell-based, luminescence, CHO-S, high throughput, counter-screen for NR2E3 agonist project, confirmation (AID 624379;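 active means mean inhibition above a cutoff equal to the average over all tested compounds plus one standard deviation, cut at about 70% in these data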;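 further: 0% = DMSO with VP16-transfected cells and 100% = DMSO with cells lacking VP16; higher means less reporter light so more repression of VP16 activity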); conditions: CHO-S GAL4-VP16 luciferase reporter, at 3.98 µM, stronger effect = higher value
# [9] = VP16-driven transactivation reporter suppression – cell-based, luminescence, HEK293, counter-screen for COUP-TFII antagonist project (AID 687007; in the data active means inhibition above about 13%); conditions: HEK293 Gal4-VP16 luciferase reporter, at 8.5 µM, stronger effect = higher value
# [10] = biological target: COUP transcription factor 2 (Homo sapiens) (UniProt P24468); assay: retest of COUP-TFII reporter suppressors – cell-based, luciferase reporter, HEK293, triplicate, confirmation (AID 687008;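 active means mean inhibition over three repeats above a set limit taken from the earlier primary screen, cut at about 38% in these data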;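 further: 100% = cells given the luciferase reporter alone without the COUP-TF2 vector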); conditions: HEK293 NGFI-A luciferase reporter, luminescence; at 8.5 µM; stronger effect = higher value
# Sequence of COUP transcription factor 2 (Homo sapiens) (P24468 whole entry, looked up): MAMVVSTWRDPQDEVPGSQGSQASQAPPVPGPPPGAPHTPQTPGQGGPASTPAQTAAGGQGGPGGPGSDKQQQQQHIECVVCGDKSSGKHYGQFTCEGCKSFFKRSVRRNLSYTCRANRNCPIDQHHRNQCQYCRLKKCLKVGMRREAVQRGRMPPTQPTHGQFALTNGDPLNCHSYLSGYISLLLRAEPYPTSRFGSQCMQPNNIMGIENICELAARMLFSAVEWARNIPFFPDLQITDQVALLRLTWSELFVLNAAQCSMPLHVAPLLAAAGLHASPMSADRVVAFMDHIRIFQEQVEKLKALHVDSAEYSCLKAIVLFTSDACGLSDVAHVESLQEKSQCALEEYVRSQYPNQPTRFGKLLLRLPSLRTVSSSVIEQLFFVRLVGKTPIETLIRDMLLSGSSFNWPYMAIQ
compound,measurement,setting,value
NS(=O)(=O)c1ccc(Nc2nc(-c3cccnc3)cs2)cc1,inhibition,[1],15.8%
same,inhibition,[2],11.7%
CC1(C)CC(N2CCCC2)=CC(=[N+]2CCCCC2)C1,inhibition,[1],-1.69%
same,inhibition,[2],31% (active)
same,inhibition,[3],21.4%
same,inhibition,[4],64.8% (active)
same,inhibition,[5],54.3% (active)
same,inhibition,[6],52.5% (active)
Cc1cccc(-n2c(CNC(=O)c3ccccc3)nnc2SCC(=O)Nc2nccs2)c1,inhibition,[1],-8.14%
same,inhibition,[2],4.71%
same,inhibition,[3],10.2%
same,inhibition,[4],10.1%
same,inhibition,[5],17.1%
same,inhibition,[6],3.06%
COc1ccc(CN2CCN(C(=O)CCC(=O)Nc3nnc(C(F)(F)F)s3)CC2)cc1F,inhibition,[1],-1.74%
same,inhibition,[2],-4.2%
c1ccc(-c2csc3ncnc(NCCN4CCOCC4)c23)cc1,inhibition,[1],27.7%
same,inhibition,[2],22.6%
Cc1ccc(Cc2c(-c3ccco3)nc3c4ccccc4ccn23)cc1,inhibition,[1],-81.9%
same,inhibition,[2],-34.6%
Cc1ccc2occ(/C=N/NC(=O)c3ccccc3O)c(=O)c2c1,inhibition,[1],5.51%
same,inhibition,[2],13.2%
same,inhibition,[3],14.5%
same,inhibition,[4],3.45%
same,inhibition,[5],2%
same,inhibition,[6],25%
Cc1sc2ncnc(NCC3COc4ccccc4O3)c2c1C (stereo not given),inhibition,[1],-48.1%
same,inhibition,[2],26.2% (active)
same,inhibition,[3],18%
same,inhibition,[4],62% (active)
same,inhibition,[5],46.1% (active)
same,inhibition,[6],57.4% (active)
Cc1nc(N)c(C#N)c(-c2cccnc2)c1C,inhibition,[1],46.4%
same,inhibition,[2],26.5% (active)
O=C(Nc1cc(Cl)ccc1N1CCOCC1)c1ccco1,inhibition,[1],1.28%
same,inhibition,[2],-5.91%
O=C(CSc1nnnn1C1CC2CCC1C2)Nc1ccnc2ccccc12 (stereo not given),inhibition,[1],-14.4%
same,inhibition,[2],44.7% (active)
same,inhibition,[3],30% (active)
same,inhibition,[4],61% (active)
same,inhibition,[5],56.1% (active)
same,inhibition,[6],59.1% (active)
Cc1c(C(C)C)c(=O)n(-c2ccc(S(=O)(=O)NCc3ccccc3)cc2)n1C,inhibition,[1],-18.5%
same,inhibition,[2],30.9% (active)
same,inhibition,[3],16.5%
same,inhibition,[4],54.3% (active)
same,inhibition,[5],55.1% (active)
same,inhibition,[6],44.1% (active)
COc1ccc(C(=O)NCCN(C)C)c2nc3ccccc3cc12,inhibition,[1],20.7%
same,inhibition,[2],39.4% (active)
same,inhibition,[3],63.9% (active)
same,inhibition,[4],77.7% (active)
same,inhibition,[5],60% (active)
same,inhibition,[6],65.3% (active)
O=C(N/N=C/c1ccc(O)cc1)c1ccc(COc2cc(Cl)ccc2Cl)o1,inhibition,[1],-2.22%
same,inhibition,[2],30.3% (active)
same,inhibition,[3],22.3%
same,inhibition,[4],42.3% (active)
same,inhibition,[5],47.1% (active)
same,inhibition,[6],57.9% (active)
CCN(C(=O)c1cccc(S(=O)(=O)N(C)C)c1)C12CC3CC(CC(C3)C1)C2,inhibition,[1],14.8%
same,inhibition,[2],19.5%
O=C(O)CN1C(=O)/C(=C\c2ccccc2OCc2ccc(Cl)cc2Cl)SC1=S,inhibition,[1],32%
same,inhibition,[2],-7.27%
COCCn1c(SCCCC(=O)c2ccc(Br)cc2)nnc1-c1ccncc1,inhibition,[1],-2.26%
same,inhibition,[2],25.2%
same,inhibition,[3],6.33%
same,inhibition,[4],44.3% (active)
same,inhibition,[5],46% (active)
same,inhibition,[6],44.7% (active)
COc1ccc(NC(=O)c2cc3c(s2)CCC(C)C3)cc1S(=O)(=O)N1CCOCC1 (stereo not given),inhibition,[1],9.02%
same,inhibition,[2],25.1%
COc1ccc(NC(=O)C2Cc3c(-c4cccc(C(C)=O)c4)ccnc3O2)cc1OC (stereo not given),inhibition,[1],-17.4%
same,inhibition,[2],19.6%
same,inhibition,[3],44% (active)
same,inhibition,[4],59% (active)
same,inhibition,[5],72% (active)
same,inhibition,[6],48.8% (active)
Cc1ccc(Oc2ccc(OCC(=O)Nc3ccncc3)cc2)cc1,inhibition,[1],-33.1%
same,inhibition,[2],41.3% (active)
same,inhibition,[3],35.7% (active)
same,inhibition,[4],79.2% (active)
same,inhibition,[5],70.5% (active)
same,inhibition,[6],51% (active)
CN(Cc1ccccc1)C(=O)c1ccc(NC(=O)Cc2ccc(NC(=O)C3CCCN(C(=O)CCc4ccccc4)C3)cc2)cc1 (stereo not given),inhibition,[1],-11.5%
same,inhibition,[2],37.6% (active)
same,inhibition,[3],29% (active)
same,inhibition,[4],62.2% (active)
same,inhibition,[5],64.3% (active)
same,inhibition,[6],55.8% (active)
O=C(C[C@H]1C[C@H](C(=O)N2CCOCC2)[C@@]2(CCC3CCCC3)c3[nH]c4ccc(Cl)cc4c3CCN2C1=O)NCCCn1ccnc1,inhibition,[1],-4.01%
same,inhibition,[2],2.48%
O=C(Nc1ccccc1N1CCOCC1)c1cc(-c2ccncc2)nc2ccccc12,inhibition,[1],-29.7%
same,inhibition,[2],2.98%
Brc1ccc2c(c1)-c1ccccc1C1=NCCN12,inhibition,[1],-49.1%
same,inhibition,[2],40.9% (active)
same,inhibition,[3],39% (active)
same,inhibition,[4],104% (active)
same,inhibition,[5],75.8% (active)
same,inhibition,[6],71.6% (active)
O=C(O)c1cc(=O)[nH]c2ccc(S(=O)(=O)Nc3ccc(F)cc3)cc12,inhibition,[1],-12.9%
same,inhibition,[2],7.7%
CC(=O)Nc1ccc(NC(=O)C(C)OC(=O)CCSc2ccccc2Cl)cc1 (stereo not given),inhibition,[1],-6.34%
same,inhibition,[2],4.67%
CC(C)C(=O)NC(Nc1cccc([N+](=O)[O-])c1)C(Cl)(Cl)Cl (stereo not given),inhibition,[1],1.13%
same,inhibition,[2],0.4%
COC(=O)c1ccsc1NC(=O)CN1CCN(c2ncccn2)CC1,inhibition,[1],-31.8%
same,inhibition,[2],-17.6%
COc1cccc(CNc2nc(NCc3cccs3)nc3ccsc23)c1,inhibition,[1],-9.48%
same,inhibition,[2],2.77%
same,inhibition,[7],67.6%
same,inhibition,[8],47.4%
same,inhibition,[9],-0.37%
same,inhibition,[10],13.2%
CCCOc1ccc(Cc2c(Cl)nc(SC)nc2NC)cc1,inhibition,[1],-9.8%
same,inhibition,[2],24.6%
same,inhibition,[7],94.6% (active)
same,inhibition,[8],85.9% (active)
same,inhibition,[3],4.85%
same,inhibition,[4],54.9% (active)
same,inhibition,[5],55.9% (active)
same,inhibition,[6],35.5% (active)
same,inhibition,[9],2.67%
same,inhibition,[10],44.7% (active)
O=C1c2cccc3cc([N+](=O)[O-])cc(c23)C(=O)N1CCN1CCCC1,inhibition,[1],-86.9%
same,inhibition,[2],42.6% (active)
same,inhibition,[3],13.3%
same,inhibition,[4],91.6% (active)
same,inhibition,[5],68.6% (active)
same,inhibition,[6],64.2% (active)
